Screens: PubChem, Broad Institute
CD40 NFkB inh: CD40 pathway inhibition in BL2 cells. BL2 NF-kB luciferase reporter, CD40L-induced, 4 h. inhibition, % at 10 µM. actives 0.94% (n = 83,000). AID 1053188;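 active = mean inhibition of at least 50% with a set share of replicates also reaching that level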;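 note: 0% = neutral control wells and 100% = IKK inhibitor VII at 50 µM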
The depositor's hits bear a star; [ ] = dose if it differs, or a comment. This excerpt belongs to a sample that is enriched for hits.

What do the screens show for `C[C@@H]1CN([C@@H](C)CO)C(=O)c2cccc(NC(=O)Nc3ccc(F)cc3)c2O[C@@H]1CN(C)S(=O)(=O)c1ccc(Cl)cc1`?
CD40 NFkB inh: 10[25 µM]

Results for Cn1c(-c2ccccc2)c(C(=O)CCl)c2ccccc21 ?
CD40 NFkB inh: 71*

Results for O=C(CSc1ncccn1)Nc1ccc(Cl)c(S(=O)(=O)N2CCOCC2)c1 ?
CD40 NFkB inh: 10

What do the screens show for `O=C(COC(=O)c1ccc(Cl)c(S(=O)(=O)N2CCCC2)c1)NC1CCCC1`?
CD40 NFkB inh: 11

How did CCN(CC)CCn1c2ccccc2c(=O)c2c(O)ccc(O)c21 do in these assays?
CD40 NFkB inh: -12

How did CCCCn1c(NC(=O)c2ccc(Br)o2)c(S(=O)(=O)c2ccccc2)c2nc3ccccc3nc21 do in these assays?
CD40 NFkB inh: 66*

What do the screens show for `CCN(C(=O)COC(=O)CCCN1C(=O)c2cccc3cccc(c23)C1=O)C1CCS(=O)(=O)C1` (stereo not given)?
CD40 NFkB inh: -10

How did CC(=O)c1ccc(-c2cnc3c(NC=O)cc(-c4ccc(N5CCN(C)CC5)cc4)cn23)cc1 do in these assays?
CD40 NFkB inh: -25

Results for CC1CC(C)CN(C(C)C(=O)Nc2cc(S(=O)(=O)N3CCCCC3)ccc2Cl)C1 (stereo not given) ?
CD40 NFkB inh: 8

Results for CC(=NNC(=S)N1CCN(c2ccccn2)CC1)c1ccccn1 ?
CD40 NFkB inh: 2

Results for C/C(CC(=O)Nc1ccc2c(c1)OCO2)=N\NC(=O)c1ccccc1N ?
CD40 NFkB inh: -14

What do the screens show for `COC(=O)c1ccc(NC(=O)CSCc2ccc(C)cc2)cc1`?
CD40 NFkB inh: -1

What do the screens show for `Cc1cccc(C(=O)NCC(c2ccco2)N(C)C)c1` (stereo not given)?
CD40 NFkB inh: 1

Results for CNC[C@@H]1Oc2ccccc2C(=O)N(C)C[C@@H]1C ?
CD40 NFkB inh: -4

Results for O=C(Nc1ccccn1)c1ccc(-c2ccccc2)cc1 ?
CD40 NFkB inh: 113*

What do the screens show for `Cn1c(=O)c(C(=O)c2ccccc2)c(O)c2ccccc21`?
CD40 NFkB inh: 6

Results for O=C(c1cc(-c2cccs2)on1)N1CCc2ccccc2C1 ?
CD40 NFkB inh: -18

How did COc1cc(CCC(=O)OCC(=O)NCCc2ccc(S(N)(=O)=O)cc2)cc(OC)c1OC do in these assays?
CD40 NFkB inh: -4

Results for CC(=O)N(C)c1ccc(NC(=S)Nc2ccc(C(C)C)cc2)cc1 ?
CD40 NFkB inh: -14

Results for C[C@@H]1CN([C@H](C)CO)C(=O)c2cccc(NS(=O)(=O)c3ccc(Cl)cc3)c2O[C@@H]1CN(C)Cc1ccc(C(=O)Nc2ccccc2N)cc1 ?
CD40 NFkB inh: active[25 µM]

How did CCN(CCNC(=O)C1CCCN(S(=O)(=O)c2cnc[nH]2)C1)c1ccccc1 (stereo not given) do in these assays?
CD40 NFkB inh: 7

What do the screens show for `O=C(Nc1nc2nc(-c3ccccc3)cc(-c3ccccc3)n2n1)c1ccco1`?
CD40 NFkB inh: 27

How did CC(C)CC(=O)NC(NC(=O)CC(C)C)c1cccc([N+](=O)[O-])c1 do in these assays?
CD40 NFkB inh: 7

How did O=C(COC(=O)CCN1C(=O)c2cccc([N+](=O)[O-])c2C1=O)NCc1ccccc1 do in these assays?
CD40 NFkB inh: 6

Results for Cc1noc(C)c1NC(=O)N(C)C[C@@H]1OCCCC[C@@H](C)Oc2ccc(NC(=O)Nc3ccc(C(F)(F)F)cc3)cc2C(=O)N([C@H](C)CO)C[C@H]1C ?
CD40 NFkB inh: 60*[25 µM]

Results for Cc1cccc(-c2ccc([C@H]3[C@@H](CO)N4CCCCN(S(=O)(=O)c5ccccc5F)C[C@@H]34)cc2)c1 ?
CD40 NFkB inh: -1[25 µM]

How did O=C(c1cccc(OCc2ccccc2)c1)N1CCOCC1 do in these assays?
CD40 NFkB inh: -8

What do the screens show for `CC12CN3CC(C)(CN(C1)C3c1ccc([N+](=O)[O-])o1)C2` (stereo not given)?
CD40 NFkB inh: -5

Results for COc1ccc(Cl)c2sc(N(CCN(C)C)C(=O)CCS(=O)(=O)c3ccc(C)cc3)nc12 ?
CD40 NFkB inh: 12

Results for O=C(Cc1cccs1)Nc1ccc(N2CCOCC2)cc1 ?
CD40 NFkB inh: 1

What do the screens show for `O=C(COC(=O)c1ccc(Br)o1)NCCCc1ccccc1`?
CD40 NFkB inh: 11

What do the screens show for `C[C@H](CO)N1C[C@H](C)[C@H](CN(C)Cc2cccc3c2OCCCO3)OCc2cnnn2CCCC1=O`?
CD40 NFkB inh: 8[25 µM]

Results for c1ccc(-c2nnc(CN3CCC4(CC3)OCCO4)o2)cc1 ?
CD40 NFkB inh: -18

What do the screens show for `Cc1nc2ccccn2c1C(=O)NCC(C)C`?
CD40 NFkB inh: 9

Results for O=C(O)CC(CC(=O)Nc1ccc2ccccc2n1)c1ccccc1 (stereo not given) ?
CD40 NFkB inh: 2

Results for Cc1ccc(C(OCC(O)CNCc2ccc(F)cc2)c2ccccc2)cc1 (stereo not given) ?
CD40 NFkB inh: 50*

Results for O=C(NCc1ccccn1)C1CCN(S(=O)(=O)c2ccccc2)CC1 ?
CD40 NFkB inh: 9

What do the screens show for `O=C(O)CCCn1cc(NC(=O)c2sc3ccccc3c2Cl)cn1`?
CD40 NFkB inh: 10

How did COC(=O)Nc1ccc2c(c1)N(C(=O)CCN1CCOCC1)c1ccccc1S2 do in these assays?
CD40 NFkB inh: 9

Results for CCc1cccc(NS(=O)(=O)c2ccc3c(c2)NC(=O)CC(=O)N3)c1 ?
CD40 NFkB inh: 12

What do the screens show for `COc1ccc(NS(=O)(=O)c2cccc(C(=O)NN=Cc3ccc(OC)cc3OC)c2)cc1`?
CD40 NFkB inh: -4

Results for CC(C)Cc1ccc(C(C)CC2=CCC(CN(C)C)C2=O)cc1 (stereo not given) ?
CD40 NFkB inh: 94*

How did N#Cc1cccc(-c2ccc3c(c2)[C@@H]2[C@@H](CCN2C(=O)CN2CCOCC2)[C@@H](CO)N3)c1 do in these assays?
CD40 NFkB inh: active[25 µM]

Results for O=C1C(=C(c2ccccc2)N2CCOCC2)Cc2ccccc21 ?
CD40 NFkB inh: 89*

What do the screens show for `C[C@H]1CN([C@@H](C)CO)C(=O)c2c(c3ccccc3n2C)-c2ccccc2CO[C@H]1CN(C)Cc1cccc(F)c1`?
CD40 NFkB inh: 12

Results for O=C(Cn1ncc(Cl)c(Cl)c1=O)NC1CCCCC1 ?
CD40 NFkB inh: 97*

How did Cc1ccccc1-c1ccc(C2[C@@H]3CN(C(=O)Nc4ccc(F)cc4)C[C@H]2N3)cc1 (stereo not given in full) do in these assays?
CD40 NFkB inh: 37[25 µM]

Results for CN(CC(=O)Nc1ccccc1Cl)C(=O)COC(=O)c1ccc(S(=O)(=O)C(F)F)cc1 ?
CD40 NFkB inh: 7

How did Cc1ccc(N)c(C(=O)CCCCC(=O)O)c1 do in these assays?
CD40 NFkB inh: 4

What do the screens show for `CCC(=O)c1ccc2c(c1)OCCO2`?
CD40 NFkB inh: 0

Results for Cc1cccc(-c2ccc([C@@H]3[C@@H](CO)N4CCCCN(S(=O)(=O)c5ccccc5F)C[C@@H]34)cc2)c1 ?
CD40 NFkB inh: -16[25 µM]

What do the screens show for `CCCNC(=O)C1(C)CCN1C(=O)c1ccc(C(C)(C)C)cc1` (stereo not given)?
CD40 NFkB inh: -7
